In all, about 25,000 sequences were measured (“ln(normalized median fluorescence intensity)”: median about 9.3, highest 2% from about 10 on). Only a selection was taken, and the highest values are over-represented in it overall.
Each sequence was assayed on PF3D7_0420300 AP2 domain 1 (GST-tagged) (assay: gcPBM binding intensity (ln(normalized median fluorescence intensity)); higher = stronger DNA binding).
Outline: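 Alexa488 anti-GST antibody, scanned at 488 nm, detected GST-tagged P. falciparum DNA-binding domains that had been expressed in E. coli and incubated for 1 h on an Agilent 4 × 180k array. The array carried primer-extended double-stranded 36-bp intergenic genomic probes and negative controls. Binding intensity is the highest Masliner-normalised natural-log median intensity across replicate spots of either orientation of each probe.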

Sequence | gcPBM binding intensity (ln)
AATAAAATAAAATACACACATACATACATACAAATG [CACACA_site2438] | 10.2
ATATAATAAAATGACACACGCATATATATATATATA [CACACA_site2789] | 9.33
TTTTTTTTTTGTTGTTGTACTCTTATATTTTTATAT [XGTACX_site6178] | 9.7
TTATGGTTATACATATGTACATATATATATATATAT [XGTACX_site1494] | 9.29
TATTTTTCCATATGCACACACACCGTATATATAATA [CACACA_site1127] | 10
AATAGAAAAAAAAAATGTACACATATAAAAGCATAT [XGTACX_site6306] | 9.77
TAATTATGCCAACACACACACACACCCAACTAAAAA [CACACA_site8823] | 10.2
ATTAAATAAACCATTACACACTTTTATGTTTTGAAA [CACACA_site1143] | 9.3
TACACAAACAGACACACACACACACGCGCACAAAAA [CACACA_site7192] | 10.2
TAAACAGACATATAAACACACATACATACATACATA [CACACA_site7215] | 9.56
GTTTAAAAAAATTATCAACTTTAAAAAGGTAACATT [XGTACX_negctrl_site203] | 8.99
ATATTTTATATGTTCACACATACATAAACATATTTT [CACACA_site4948] | 9.34
AACAGACAGAAACACACACACATATATATATATATA [CACACA_site3394] | 9.81
ACAAAAAAAAAAAAAAAAAGAAGAATATATCTATAT [CACACA_negctrl_site759] | 9.16
TACATATATAAAAAAACACACACATATATATATATA [CACACA_site8315] | 9.54
AATAATATATTTAGGGGTACATAATAATATATTTTA [XGTACX_site8366] | 9.27
CACAAATATATACATACACACATATATACGCATATA [CACACA_site395] | 9.72
AAAAAAAATTAAATAAATAAATATACACATATATAT [GTGCAC_negctrl_site394] | 9.26
TTTCGATTAAAAATTGTACAATATAAGGAGCACACA [GTGCAC_negctrl_site476] | 9.31
AAATAAAGGAAATAAAAAGAAACCAATTTCGAATAT [CACACA_negctrl_site953] | 9.57
CAAAGACACAAACACACACACACATACATACATACA [CACACA_site453] | 10.1
ATATTATATATATACACACACACATGCATGCACATA [CACACA_site7917] | 10.1

Sequence | gcPBM binding intensity (ln)
ATATATATTTTTATTTGTACATAATTTTTTTTGTGA [XGTACX_site6378] | 9.21
TACACCCACCAACACACACACACACCCAAAAAAAAA [CACACA_site498] | 10.1
ATGGGACATATATATACACACATATATATATATATA [CACACA_site1202] | 9.46
TATACATAGAAACACACACACATATATATATATATA [CACACA_site2248] | 9.79
AAAAAAAATTTTAATTGTACAAAAAAAAAAAATATA [XGTACX_site2259] | 8.91
AAAAAGTGATTAAAATGTACAAAATGCATAAAAGAA [XGTACX_site6625] | 9.6
AAAAACTAACTGTATTGTACTCTCTTATAAATTCAC [XGTACX_site8967] | 9.15
GGTCTTTTCAACACACGTACATAAAAATATTATACA [XGTACX_site5360] | 9.47
AAAAAAAAAAAACACACACACACACCCACAAAATAT [CACACA_site1447] | 10.2
TAATAAACCAAACTAAACAATATATCAAAAAGCACA [CACACA_negctrl_site269] | 9.75
TACACGCATAGACACACACACACACGCATATAAATA [CACACA_site6446] | 10.3
AATGTACACCCACCCACACACAAACAAATATATATA [CACACA_site5521] | 10.2
TATATATACATATACACACACACACCCATATATATA [CACACA_site2246] | 10.2
GCTTATAAAGGCAGAAGTACTGTATTCCTATATATA [XGTACX_site8865] | 9.22
TCATAGTAGAAACACACACACACACCCATATATATA [CACACA_site1737] | 10.2
TGGTAATACCCATACACACACACATACACATATATA [CACACA_site8877] | 10.1
AAGGATATAACATACACACACACACCGATATATATA [CACACA_site6136] | 10.2
AAAACAAACGGACACACACACATATATATATATATA [CACACA_site5924] | 9.97
TTTTATAATTTATCTAAAAAAAAATAAAATAAAATG [TGCATGCA_negctrl_site429] | 8.67
ATATATATATAATTATATAAAATATATCATATGTTA [XGTACX_negctrl_site47] | 9.15
ATTTGGCATAGACACACACACACACGCACGCACATA [CACACA_site6424] | 10.4
CGCACAGACGGACACACACACACATATATATATATA [CACACA_site5249] | 10.1
